Source: PubChem
An excerpt weighted towards active compounds, which were near 2.4% of everything screened.
POLB inh = blocks human DNA polymerase beta activity; Pol beta primer extension/strand displacement, fluorescence kinetic; P06746; AID 485314; actives 1.3% (n = 340,000); Potency, µM (top dose mostly 114 µM), for the others: top-dose activity change, negative = inhibition, hits mostly inhibitors; note: % is set by controls: 0 for no effect and ±100 for the full control effect
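Values derive from four-parameter Hill fits of normalized kinetic data: reads at 0 and 10 min following addition of 50 nM substrate to 10 nM Pol beta preincubated 15 min with compound.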
Pol iota inh = blocks human DNA polymerase iota activity; actives 1% (n = 390,000); Q9UNA4; Pol iota fluorescent replication assay, 10 min; Potency, µM (titrated, usually from 115 µM), for inactives: at the highest dose activity, negative = inhibition, most hits filed as inhibitors
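Pol iota at 10 nM preincubated 15 min with compounds at room temperature; reaction started with fluorescent substrate, 50 nM final. Fluorescence read kinetically at 0 and 10 min; buffer-only wells as negative control.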
L3MBTL1 inh = blocks human L3MBTL1 | AlphaScreen L3MBTL1–H3K9me1 peptide binding | Potency, µM (series often up to 57.1 µM), for inactives: top-dose activity, negative = inhibition, hits mostly inhibitors | actives 0.66% (n = 230,000) | AID 485360; note: % is set by controls: 0 for no effect and ±100 for the full control effect; nearly all actives have a fitted effect of over 60% in size
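AlphaScreen assay: L3MBTL1 (50 nM final) was preincubated 30 min at room temperature with biotinylated H3(1-15)K9me1 peptide (75 nM final), then 30 min with library compounds; streptavidin donor and nickel chelate acceptor beads (10 ug/mL final) added, 30 min dark.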
Pol eta inh = DNA polymerase eta (human) inhibition | actives 1.2% (n = 390,000) | Q9Y253 | recombinant Pol eta, fluorescent DNA replication assay | Potency, µM (series often up to 114 µM), without a hit: at the highest dose activity change, negative = inhibition, hits mostly inhibitors; note: % is set by controls: 0 for no effect and ±100 for the full control effect
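Pol eta at 10 nM preincubated with compounds 15 min at room temperature; reaction started with fluorescent substrate (50 nM final) and read kinetically at 0 and 10 min.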
POLK inh = inhibitors of human DNA polymerase kappa; Q9UBT6; AID 588579; actives 0.53% (n = 400,000); Potency, µM (highest dose often 107 µM), without a hit: top-dose activity, negative = inhibition, actives largely listed as inhibitors; purified Pol kappa, fluorescent DNA synthesis assay, 10 min; note: % is set by controls: 0 for no effect and ±100 for the full control effect
Target sequence (Q9UBT6 whole entry, looked up): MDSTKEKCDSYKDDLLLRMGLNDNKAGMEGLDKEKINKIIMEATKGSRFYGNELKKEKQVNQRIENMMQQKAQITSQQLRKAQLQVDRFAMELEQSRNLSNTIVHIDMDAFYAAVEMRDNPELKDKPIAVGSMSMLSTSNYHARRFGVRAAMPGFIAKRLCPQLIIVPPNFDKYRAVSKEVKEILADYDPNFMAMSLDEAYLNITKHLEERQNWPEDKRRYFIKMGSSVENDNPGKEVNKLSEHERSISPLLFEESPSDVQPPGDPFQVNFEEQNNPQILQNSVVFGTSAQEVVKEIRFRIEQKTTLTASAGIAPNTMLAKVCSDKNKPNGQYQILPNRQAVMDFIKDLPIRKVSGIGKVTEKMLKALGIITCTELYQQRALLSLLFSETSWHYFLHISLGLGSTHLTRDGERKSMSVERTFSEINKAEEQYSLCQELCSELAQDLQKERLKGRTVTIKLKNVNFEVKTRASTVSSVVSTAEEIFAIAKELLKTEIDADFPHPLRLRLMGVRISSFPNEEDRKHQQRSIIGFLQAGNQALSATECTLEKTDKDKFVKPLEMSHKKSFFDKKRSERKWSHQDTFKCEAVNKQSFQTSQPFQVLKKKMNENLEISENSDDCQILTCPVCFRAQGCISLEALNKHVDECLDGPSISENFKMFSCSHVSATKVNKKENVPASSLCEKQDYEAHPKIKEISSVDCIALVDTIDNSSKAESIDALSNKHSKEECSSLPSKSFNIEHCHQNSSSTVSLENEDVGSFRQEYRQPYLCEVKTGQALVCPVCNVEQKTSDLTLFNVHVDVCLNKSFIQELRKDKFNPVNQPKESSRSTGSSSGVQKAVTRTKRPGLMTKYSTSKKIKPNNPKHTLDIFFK
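Pol kappa 10 nM + cpd, 15 min RT; start w/ substrate 50 nM final; fluorescence kinetic read, 0 and 10 min. Neg ctrl: buffer, no enzyme.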
* hit, by the source's call; ? = inconclusive; . = not tested or not shown; ! = not active in a repeat; [ ] = remark or other dose. Calls come from the whole dose curve; as a rule, active = well fitted curve in the direction sought with a large enough effect; inconclusive = small, poorly fitted or top-dose-only effect, or another doubt; inactive = no such curve, though single readings can be large; an effect the other way counts as inactive or inconclusive. Potency is the fitted concentration of half-maximal effect.

SMILES	POLB inh	Pol iota inh	L3MBTL1 inh	Pol eta inh	POLK inh
O=C(COC(=O)c1ccc(S(=O)(=O)N2CCCC2)cc1)NCc1ccco1	?	50.1µM*	-28.4%	?	?
NC(=O)c1ccsc1NC(=O)COC(=O)CNC(=O)c1cccc([N+](=O)[O-])c1	.	?	-18.8%	35.5µM*	-22.6%
COc1cc(/C=N/N=C2/C(=O)Nc3ccccc32)ccc1O	9.9%	24.8%	-6.8%	?	-18.0%
N.N.O=C(O)C1(C(=O)O)CCC1.[Pt]	8.0%[57.1 µM]	-6.5%[58.9 µM]	.	-2.7%[57.1 µM]	22.4µM*
c1ccc(-c2csc3ncnc(N4CCN(Cc5ccc6c(c5)OCO6)CC4)c23)cc1	37.5%	-6.9%	.	-25.5%	-0.4%
O=[N+]([O-])c1c(NCCCO)cc(Sc2ccc(Cl)cc2)c2nonc12	25.2%	25.5%	0.4%	-6.6%	-14.8%
COc1ccccc1NC(=O)CSc1nc2ncccc2[nH]1	35.5µM*	28.0%	-5.0%	-8.2%	-7.2%
O=C(O)c1ccccc1-c1c2cc(Br)c(=O)c(Br)c-2oc2c(Br)c(O)c(Br)cc12	.	.	.	.	10µM*
CCC(=O)N1c2ccccc2CC1C(=O)NCCN1CCN(c2cccc(C(F)(F)F)c2)CC1 (configuration not stated)	25.1%	30.5%	.	-16.2%	-3.8%[60.1 µM]
O=C(C[n+]1cc(Br)cc(Br)c1)c1ccc2c(c1)CCCC2	.	19.9%	.	.	-18.1%
CCCc1cc2c(=O)c(-c3nc4ccccc4s3)c(COCC(=O)O)oc2cc1O	-27.0%	?	.	79.4µM*	-21.9%
COc1cc(/C=C/c2nc(C#N)c(NC3CCCCC3)o2)cc(OC)c1OC	1.7%	13.1%	.	?	-22.8%
COc1ccccc1N1CCN(C(=O)N2CCOCC2)CC1	-22.0%	89.1µM*	0.2%[11.4 µM]	0.1%	-9.4%
CSc1ccc([C@H]2CN3CCC[C@H]3c3ccccc32)cc1	.	.	.	.	-8.6%[60.1 µM]
C=CCc1cccc(C=NNC(=O)CN2CCN(Cc3ccccc3)CC2)c1O	.	.	.	.	-2.1%[60.1 µM]
O=C(C[n+]1cccc2cccc(O)c21)c1ccccc1	.	-10.5%	.	.	-20.2%
CCN(CC)c1ccc(-c2nnc(SCC(=O)NCc3ccco3)n2CC)cc1	.	-22.5%	.	.	-3.3%
N#Cc1ccc(C(=O)N(Cc2ccco2)Cc2cccs2)cc1	.	28.3%	.	.	-8.4%
CCC(C)NC(=O)Cn1c(=O)n(Cc2ccc(C(=O)NCc3ccc(C)cc3)cc2)c(=O)c2ccccc21 (configuration not stated)	20µM*	43.3%	.	?	7.8%
COC(=O)c1ccccc1NC(=O)/C=C/c1ccco1	-26.2%	?	?	17.8µM*	0.0%
COc1ccc(C(=O)CCC(=O)Nc2ccc(C)c(Cl)c2)cc1	29.8%	4.0%	.	-16.5%	-10.1%[60.1 µM]
O=C(CSc1nc(O)cc(=O)n1-c1ccccc1)Nc1ccc2c3c(cccc13)CC2	35.5µM*	?	-10.9%	-28.6%	-16.6%
CCOC(=O)c1ccccc1NS(=O)(=O)c1ccccc1F	19.3%	79.4µM*	13.7%	-14.0%	-20.3%
CC12CCC(=O)C=C1CCCC2=O (configuration not stated)	.	-4.0%	.	-5.2%	-12.0%
Cc1ccc(C2C(C#N)=C(N)N(c3cccnc3)C3=C2C(=O)CCC3)s1 (configuration not stated)	?	?	-14.7%	56.2µM*	-2.0%[60.1 µM]
SMILES	POLB inh	Pol iota inh	L3MBTL1 inh	Pol eta inh	POLK inh
Cc1ccc(C)c(N(C)C(=O)CCNC(=O)Cn2cnc3ccccc3c2=O)c1	-0.5%	21.2%	.	-15.3%	-3.3%
Cc1c(OCC(=O)N[C@@H](Cc2c[nH]c3ccccc23)C(=O)O)ccc2c1oc(=O)c1ccccc12	-10.7%	31.8%	.	79.4µM*	-12.6%
O=C(CSc1nc2ccsc2c(=O)n1Cc1ccccc1)NCc1ccco1	5.7%	42.4%	4.9%	-11.0%	-1.9%
COc1cccc(-n2c(-c3ccco3)nc3c(cnn3-c3ccc(C)cc3)c2=O)c1	?	8.0%	.	-22.6%	-28.4%
CN(C)c1ccc(/C=C2/CCCc3c2nc2ccccc2c3C(=O)O)cc1	.	?	.	.	79.4µM*
C=CCn1c(SCC(=O)N2CCOCC2)nnc1C(C)NC(=O)c1ccccc1 (configuration not stated)	55.3%	0.3%	.	-9.1%	-8.2%
Cc1cc(C)n(-c2nc(C)c(C)c(=O)n2CC(=O)Nc2ccc(OC(F)(F)F)cc2)n1	-8.5%	-11.0%	.	-12.8%	-4.5%[60.1 µM]
CN1CCN(c2ncc3ncc(=O)n(-c4ccccc4)c3n2)CC1	.	.	.	.	-4.1%[60.1 µM]
O=C(CSc1ccc2nnc(-c3cccs3)n2n1)N1CCCC1	44.7µM*	51.4%	?	-14.2%	0.0%
Cc1ccc(C(=O)Oc2cc(-c3ccc4c(c3)OCO4)cc(=O)c3c(C)oc(C)c23)cc1	-19.0%	?	.	79.4µM*	-32.0%
Fc1cccc(-c2nnn3c2nc(NCCc2ccccc2)c2ccccc23)c1	15.3%	28.1%	.	-12.8%	3.4%
Cc1cc(Br)ccc1SCC(=O)OC/C(O)=C(\C#N)c1nc2ccccc2[nH]1	3.2%	33.5%	.	-10.7%	0.6%
Cc1ccc(C2C(C#N)=C(N)Oc3n[nH]c(-c4cccnc4)c32)o1 (configuration not stated)	8.8%	28.2µM*	.	-9.2%	6.9%
Cc1ccc(NC(=O)N2CCc3ccccc32)cc1C	3.5%	26.2%	7.4%	-10.4%	-6.9%
N/C(=N\O)c1cn(Cc2ccccc2Cl)c2ccccc12	-13.4%	113.2%	.	-20.2%	-7.6%
CCN(c1ccc(OC)cc1)S(=O)(=O)c1nnc(NC(=O)COc2ccc(C)cc2)s1	7.94µM*	-6.0%	.	-1.7%	-15.7%
COc1ccc(C(=O)NCCN(C)C)c2nc3ccccc3cc12	.	79.4µM*	.	?	?
Cc1cc(C)c2c(N)c3ccccc3nc2n1	25.1µM*	14.1µM*	4.2%	-14.7%	-30.8%
COc1ccc(-n2c(C)cc(/C=C3\C(=N)N4N=C(CC(=O)N5CCOCC5)SC4=NC3=O)c2C)cc1	0.891µM*	50.1µM*	.	31.6µM*	?
CC1(C)OC(=O)C2(Cc3ccccc3N3CCC(c4ccccc4)CC32)C(=O)O1 (configuration not stated)	.	-10.9%	.	.	4.9%
